Measured values: PubChem BioAssay (NCI)
Compounds without any hit were thinned out: in the full panel of roughly 83,000, 20% have a hit.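 96-well plates, one dose, 48 hours. Percent growth reported; active if below 10.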 The source made the active and inactive calls.

Key:
Assay in all cases: NCI-60 one-dose screen, 48 h (100 = growth as untreated, 0 = no growth, -100 = all killed)
DU-145 prostate = conditions: 10 µM unless noted
K-562 leukemia = conditions: 10 µM unless noted
MALME-3M melanoma = conditions: 10 µM unless noted
RXF 393 renal = conditions: 10 µM unless noted
SF-295 CNS = conditions: 10 µM unless noted
UACC-257 melanoma = conditions: 10 µM unless noted
M14 melanoma = conditions: 10 µM unless noted
SK-MEL-5 melanoma = conditions: 10 µM unless noted
UACC-62 melanoma = conditions: 10 µM unless noted
LOX IMVI melanoma = conditions: 10 µM unless noted
SK-MEL-2 melanoma = conditions: 10 µM unless noted
A498 renal = conditions: 10 µM unless noted
HL-60(TB) leukemia = conditions: 10 µM unless noted
CCRF-CEM leukemia = conditions: 10 µM unless noted
OVCAR-4 ovarian = conditions: 10 µM unless noted
IGROV1 ovarian = conditions: 10 µM
OVCAR-3 ovarian = conditions: 10 µM unless noted
BT-549 breast = conditions: 10 µM
HCC-2998 colon = conditions: 10 µM unless noted
SR leukemia = conditions: 10 µM

Measured: growth

COc1ccccc1N1CCN(CCc2c[nH]c3cc4c(cc23)OCO4)CC1
active: IGROV1 ovarian -33.9%
inactive: DU-145 prostate 103% | K-562 leukemia 76.3% | MALME-3M melanoma 92% | RXF 393 renal 75.8% | SF-295 CNS 41% | UACC-257 melanoma 56.7% | M14 melanoma 68.9% | SK-MEL-5 melanoma 74.8% | UACC-62 melanoma 69.2% | LOX IMVI melanoma 60.4% | SK-MEL-2 melanoma 57.6% | A498 renal 108% | HL-60(TB) leukemia 64.8% | CCRF-CEM leukemia 75.4% | OVCAR-4 ovarian 99.2% | OVCAR-3 ovarian 91.2% | BT-549 breast 84.2% | HCC-2998 colon 92.6%

OC1(c2ccc(Cl)cc2Cl)c2ccccc2C2=NCCN21 (configuration not stated)
inactive: DU-145 prostate 109% | K-562 leukemia 81.1% | MALME-3M melanoma 100% | SF-295 CNS 95.3% | UACC-257 melanoma 86.2% | M14 melanoma 102% | SK-MEL-5 melanoma 83% | UACC-62 melanoma 94% | LOX IMVI melanoma 90.7% | SK-MEL-2 melanoma 98.2% | A498 renal 94.4% | HL-60(TB) leukemia 63.3% | CCRF-CEM leukemia 90.5% | SR leukemia 80.5% | OVCAR-4 ovarian 105% | IGROV1 ovarian 78.9% | OVCAR-3 ovarian 85.6% | BT-549 breast 93.5% | HCC-2998 colon 75.3%
active: RXF 393 renal -13%

CC(=O)Oc1ccc(Cl)cc1
inactive: K-562 leukemia 94.5% | MALME-3M melanoma 96.7% | RXF 393 renal 105% | SF-295 CNS 112% | UACC-257 melanoma 95.1% | M14 melanoma 98.6% | SK-MEL-5 melanoma 104% | UACC-62 melanoma 91.9% | LOX IMVI melanoma 90.5% | SK-MEL-2 melanoma 106% | A498 renal 82.2% | HL-60(TB) leukemia 98.4% | CCRF-CEM leukemia 104% | OVCAR-4 ovarian 97.3% | IGROV1 ovarian 114% | OVCAR-3 ovarian 63.7% | BT-549 breast 98.3% | HCC-2998 colon 96.1%

O=C(CC1(O)C(=O)Nc2ccc(F)cc21)c1ccc(C(=O)NCC2CCC3(CC2)OOC2(CCCCC2)OO3)cc1 (configuration not stated)
active: DU-145 prostate 3.83% | MALME-3M melanoma -35.8% | HL-60(TB) leukemia -64.2% | CCRF-CEM leukemia -32.1% | SR leukemia -43.2% | IGROV1 ovarian 3.82% | OVCAR-3 ovarian -50.1%
inactive: K-562 leukemia 14.9% | RXF 393 renal 59.4% | SF-295 CNS 79.3% | UACC-257 melanoma 70.4% | M14 melanoma 83.9% | UACC-62 melanoma 73.4% | LOX IMVI melanoma 39.1% | A498 renal 65% | OVCAR-4 ovarian 65.6% | BT-549 breast 78% | HCC-2998 colon 113%

O=C(CCl)NCNC(=O)CCl
inactive: DU-145 prostate 103% | K-562 leukemia 98.9% | MALME-3M melanoma 114% | RXF 393 renal 107% | SF-295 CNS 56.5% | UACC-257 melanoma 76.5% | SK-MEL-5 melanoma 92.7% | UACC-62 melanoma 82% | SK-MEL-2 melanoma 90.4% | A498 renal 109% | HL-60(TB) leukemia 102% | SR leukemia 80.2% | OVCAR-4 ovarian 77.4% | IGROV1 ovarian 74.4% | OVCAR-3 ovarian 105% | BT-549 breast 86.7% | HCC-2998 colon 111%

COC(=O)C(=[N+]=[N-])C(=O)OC
inactive: DU-145 prostate 112% | K-562 leukemia 95.5% | MALME-3M melanoma 110% | RXF 393 renal 102% | SF-295 CNS 101% | UACC-257 melanoma 96.4% | SK-MEL-5 melanoma 104% | UACC-62 melanoma 95.3% | LOX IMVI melanoma 103% | SK-MEL-2 melanoma 91.2% | A498 renal 100% | HL-60(TB) leukemia 100% | CCRF-CEM leukemia 61.4% | SR leukemia 100% | OVCAR-4 ovarian 97.1% | IGROV1 ovarian 110% | OVCAR-3 ovarian 118% | BT-549 breast 103% | HCC-2998 colon 108%

C[C@@H]1CC[C@@H]2[C@@H]1[C@H](OC(=O)/C=C/C1CCCCC1)[C@]1(C3CCCCC3)C[C@@H](OC(=O)CO)[C@@]2(C)O1
inactive: DU-145 prostate 82.1% | K-562 leukemia 44.1% | MALME-3M melanoma 78.8% | RXF 393 renal 13.3% | SF-295 CNS 72.7% | UACC-257 melanoma 61.7% | SK-MEL-5 melanoma 84.8% | UACC-62 melanoma 69.5% | SK-MEL-2 melanoma 73.7% | CCRF-CEM leukemia 41.1% | OVCAR-4 ovarian 61.1% | IGROV1 ovarian 75.7% | OVCAR-3 ovarian 70.6% | HCC-2998 colon 49.5%
active: A498 renal -83.3% | HL-60(TB) leukemia 8.36% | BT-549 breast 0.314%

CC(=O)[O][Hg][c]1ccccc1
inactive: SF-295 CNS 13.6%
active: DU-145 prostate -97.9% | K-562 leukemia -21% | MALME-3M melanoma -88% | RXF 393 renal -92% | M14 melanoma -90% | SK-MEL-5 melanoma -87.6% | UACC-62 melanoma -69% | LOX IMVI melanoma -88.2% | SK-MEL-2 melanoma -52.9% | A498 renal -46.6% | HL-60(TB) leukemia -27.5% | CCRF-CEM leukemia 0.0979% | SR leukemia -31.3% | OVCAR-4 ovarian -25.2% | IGROV1 ovarian -55.1% | OVCAR-3 ovarian -93.3% | BT-549 breast -96.7% | HCC-2998 colon -96.5%
